This note sets out measurements from PubChem BioAssay (NCI).

Compounds without any hit were thinned out: in the full panel of roughly 83,000, 20% have a hit.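 Values shown are percent growth following 48 h exposure of cells in 96-well plates to a single concentration of compound; below 10 was considered active.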 The source made the active and inactive calls.

One test concerns NCI-H322M lung. The test can be described thus: NCI-60 one-dose screen, 48 h (100 = growth as untreated, 0 = no growth, -100 = all killed). To be noted: 10 µM unless noted.
As for `Nc1ccccc1-c1ccc(-c2ccc(Cl)cc2)c2c1[nH]c1ccccc12`, the growth is 64% (inactive).
Regarding `OC(CNC1CCCCC1)Cn1c2ccc(I)cc2c2cc(I)ccc21` (stereo not drawn), the growth is 75.8% (inactive).
Take `COc1cc(C(=O)NN=C2c3ccccc3-c3ccccc32)cc(OC)c1OC`: the growth is 54% (inactive).
Still for that read-out and setting: the value for `C=C(C)CCC(C)N1CCC(N2CCC(C(=O)NCCc3ccccc3)CC2)CC1` (stereo not drawn) was 81% (inactive); that for `C#CCn1cc(C=C2C(=O)N(C)C(=O)N(C)C2=O)c2cc(Cl)ccc21` was 102% (inactive); that for `O=C(Nc1ccc(C23CC4CC(CC(c5ccccc5)(C4)C2)C3)cc1)c1cccs1` was 92.5% (inactive).
Still for that read-out and setting: the same measure for `O=C(Cc1ccccc1)NC(c1ccc(Cl)cc1)c1c(O)ccc2ccccc12` (stereo not drawn): 15.4% (inactive).
Still for that read-out and setting: the value for `COc1ccc(CSc2nnc(SCC(=O)Nc3ccc(Cl)cc3)s2)cc1` was 65.4% (inactive); that for `O=C(COc1cc(O)c2c(=O)cc(-c3ccccc3)oc2c1)Nc1ccccc1C(F)(F)F` was 62.2% (inactive).
For `Cc1cc(OC(=O)c2ccc([N+](=O)[O-])cc2)nc2[nH]c(=O)sc12`, the growth was 110% (inactive).
`O=c1oc2ccc(F)cc2c(=O)n1-c1ccc(I)cc1F`: the growth was 8.02% (active).
Same read-out and setting: the same measure for `O=Cc1c(OCc2cnnn2CC(=O)Nc2ccc(Br)cc2)ccc2ccccc12`: 96.1% (inactive); for `COc1ccc2[nH]c(O)c(N=NC(=O)c3oc4ccccc4c3C)c2c1`: 30.6% (inactive); for `Cc1cc(Nc2ccc(OCc3ccccc3)cc2)nc2cc(O)ccc12`: 76.2% (inactive).
On to `O=C(COc1cc(O)c2c(=O)cc(-c3ccccc3)oc2c1)Nc1ccccc1`, for which the growth was 85.6% (inactive).
As for `O=C(Nc1ccc(-c2nc3ccc(NC(=O)c4ccc(Cl)cc4)cc3[nH]2)cc1)c1ccc(Cl)cc1`, the growth is 10.4% (inactive).
On to `O=C1c2cc(Br)ccc2Oc2cc([N+](=O)[O-])ccc2N1c1ccc(I)cc1F`, for which the growth was 103% (inactive).
On the same count and under the same terms, the value for `Cc1ccc2nc(NC(=O)CSC(=S)N3CCN(c4ccccc4)CC3)sc2c1` was 92.9% (inactive).
The same measure, in the same setting: the same measure for `CCCCCCC(O)(c1ccc(F)cc1)C(CN1CCOCC1)c1ccccc1` (stereo not drawn): 74.7% (inactive).
For `COc1ccc(CCN2CCC(CN(C)Cc3cnn(-c4ccccc4)c3)CC2)cc1`, the growth is 46.4% (inactive).
For `NC(=O)CSc1nc(-c2ccc(F)cc2)cc(-c2ccco2)n1`, the growth was 99.9% (inactive).
Same read-out and setting: the same measure for `CCCSC1=NC2C(N(CC)C(=O)N2CC)N1/N=C/C=C/c1ccccc1[N+](=O)[O-]` (stereo not drawn): 57.5% (inactive); for `O=c1oc2ccc(Cl)cc2c(=O)n1-c1ccc(I)cc1F`: 6.37% (active).
As to `COc1ccc(C2NCCc3c2[nH]c2ccccc32)cc1CN1CCN(c2ccc(F)cc2)CC1` (stereo not drawn), the growth is 78.5% (inactive).
On the same count and under the same terms, the value for `Cc1sc2ncnc(Sc3nc4ccccc4[nH]3)c2c1C` was -18.4% (active); that for `FC(F)(F)c1cccc(CNC2CCN(CCc3ccccc3)CC2)c1` was 84% (inactive).
Turning to `O=C(Nc1ccc(I)cc1F)c1cc(Br)ccc1O`, the growth is 7.16% (active).
For `Cc1ccc2[nH]c(=O)cc(-n3nncc3Cn3c4ccccc4c4ccccc43)c2c1`, the growth was 97.6% (inactive).
For the molecule `CC(=O)n1cc(-c2c[nH]c3ccccc23)c(-c2ccc(Cl)cc2)n1`, the growth is 83.6% (inactive).
For `CC[C@H](C)[C@@H](C(=O)OC)n1cc(CNC(=O)[C@@H](Cc2ccccc2)NC(=O)OCc2ccccc2)nn1`, the growth is 95.5% (inactive).
Regarding `O=C(Nc1ccc(I)cc1F)c1cc(Cl)ccc1O`, the growth was 8.59% (active).
For the molecule `NNC(=O)CNC(=O)Nc1n[nH]c(=S)s1`, the growth was 103% (inactive).
Still for that read-out and setting: the same measure for `COc1ccc(Nc2cc(C)nc(NCc3ccccc3)n2)cc1`: 61.9% (inactive).
Still for that read-out and setting: the same measure for `O=C(Nc1ccc(N2CCNCC2)cn1)c1[nH]ncc1Nc1ncnc2sc3c(c12)CCC3`: 63.8% (inactive); for `COc1c(B(O)O)cccc1-c1nc2ccc3[nH]ncc3c2c2c1C1CCC2C1` (stereo not drawn): 84.2% (inactive).
Same read-out and setting: the same measure for `COC(=O)c1cc2c(n1Cc1ccccc1)-c1oncc1CCC2`: 114% (inactive).
In the case of `O=C(Nc1ccc(N2CCNCC2)cc1)c1[nH]ncc1Nc1cc(C2CC2)ncn1`, the growth is 37.6% (inactive).
Regarding `CC(C)CCNCC(O)Cn1c2ccccc2c2ccccc21` (stereo not drawn), the growth is 30.7% (inactive).
Still for that read-out and setting: the value for `COc1cc(/C=C2\CN(C)C/C(=C\c3cc(CN4CCOCC4)c(O)c(OC)c3)C2=O)cc(CN2CCOCC2)c1O` was 67.5% (inactive).

For a further test, the system named is HOP-62 NSCLC. Described as above. To be noted: 10 µM unless noted.
In the case of `Nc1ccccc1-c1ccc(-c2ccc(Cl)cc2)c2c1[nH]c1ccccc12`, the growth was 79.5% (inactive).
Same read-out and setting: the value for `OC(CNC1CCCCC1)Cn1c2ccc(I)cc2c2cc(I)ccc21` (stereo not drawn) was 74.4% (inactive).
On the same count and under the same terms, the value for `COc1cc(C(=O)NN=C2c3ccccc3-c3ccccc32)cc(OC)c1OC` was 36.6% (inactive); that for `C=C(C)CCC(C)N1CCC(N2CCC(C(=O)NCCc3ccccc3)CC2)CC1` (stereo not drawn) was 79% (inactive); that for `C#CCn1cc(C=C2C(=O)N(C)C(=O)N(C)C2=O)c2cc(Cl)ccc21` was 107% (inactive).
`O=C(Nc1ccc(C23CC4CC(CC(c5ccccc5)(C4)C2)C3)cc1)c1cccs1`: the growth was 119% (inactive).
On the same count and under the same terms, the value for `O=C(Cc1ccccc1)NC(c1ccc(Cl)cc1)c1c(O)ccc2ccccc12` (stereo not drawn) was 30.9% (inactive); that for `COc1ccc(CSc2nnc(SCC(=O)Nc3ccc(Cl)cc3)s2)cc1` was 89% (inactive); that for `O=C(COc1cc(O)c2c(=O)cc(-c3ccccc3)oc2c1)Nc1ccccc1C(F)(F)F` was 16.2% (inactive).
For the molecule `Cc1cc(OC(=O)c2ccc([N+](=O)[O-])cc2)nc2[nH]c(=O)sc12`, the growth was 111% (inactive).
On the same count and under the same terms, the same measure for `O=c1oc2ccc(F)cc2c(=O)n1-c1ccc(I)cc1F`: -3.36% (active); for `O=Cc1c(OCc2cnnn2CC(=O)Nc2ccc(Br)cc2)ccc2ccccc12`: 97.7% (inactive); for `COc1ccc2[nH]c(O)c(N=NC(=O)c3oc4ccccc4c3C)c2c1`: -24.1% (active).
Same read-out and setting: the value for `Cc1cc(Nc2ccc(OCc3ccccc3)cc2)nc2cc(O)ccc12` was 57.7% (inactive); that for `O=C(COc1cc(O)c2c(=O)cc(-c3ccccc3)oc2c1)Nc1ccccc1` was 101% (inactive).
On the same count and under the same terms, the same measure for `O=C(Nc1ccc(-c2nc3ccc(NC(=O)c4ccc(Cl)cc4)cc3[nH]2)cc1)c1ccc(Cl)cc1`: 29.2% (inactive).
Turning to `O=C1c2cc(Br)ccc2Oc2cc([N+](=O)[O-])ccc2N1c1ccc(I)cc1F`, the growth was 102% (inactive).
For `Cc1ccc2nc(NC(=O)CSC(=S)N3CCN(c4ccccc4)CC3)sc2c1`, the growth was 105% (inactive).
On the same count and under the same terms, the value for `CCCCCCC(O)(c1ccc(F)cc1)C(CN1CCOCC1)c1ccccc1` (stereo not drawn) was 56.9% (inactive); that for `COc1ccc(CCN2CCC(CN(C)Cc3cnn(-c4ccccc4)c3)CC2)cc1` was 30% (inactive).
As to `NC(=O)CSc1nc(-c2ccc(F)cc2)cc(-c2ccco2)n1`, the growth was 108% (inactive).
The same measure, in the same setting: the same measure for `CCCSC1=NC2C(N(CC)C(=O)N2CC)N1/N=C/C=C/c1ccccc1[N+](=O)[O-]` (stereo not drawn): 49.8% (inactive); for `O=c1oc2ccc(Cl)cc2c(=O)n1-c1ccc(I)cc1F`: 0.787% (active).
For `COc1ccc(C2NCCc3c2[nH]c2ccccc32)cc1CN1CCN(c2ccc(F)cc2)CC1` (stereo not drawn), the growth is 63.4% (inactive).
For the molecule `Cc1sc2ncnc(Sc3nc4ccccc4[nH]3)c2c1C`, the growth is -62.6% (active).
Turning to `FC(F)(F)c1cccc(CNC2CCN(CCc3ccccc3)CC2)c1`, the growth is 91.1% (inactive).
On the same count and under the same terms, the value for `O=C(Nc1ccc(I)cc1F)c1cc(Br)ccc1O` was -5.03% (active); that for `Cc1ccc2[nH]c(=O)cc(-n3nncc3Cn3c4ccccc4c4ccccc43)c2c1` was 93.4% (inactive); that for `CC(=O)n1cc(-c2c[nH]c3ccccc23)c(-c2ccc(Cl)cc2)n1` was 66.3% (inactive).
For `CC[C@H](C)[C@@H](C(=O)OC)n1cc(CNC(=O)[C@@H](Cc2ccccc2)NC(=O)OCc2ccccc2)nn1`, the growth is 103% (inactive).
Still for that read-out and setting: the value for `O=C(Nc1ccc(I)cc1F)c1cc(Cl)ccc1O` was 2.14% (active).
Turning to `NNC(=O)CNC(=O)Nc1n[nH]c(=S)s1`, the growth is 100% (inactive).
Take `COc1ccc(Nc2cc(C)nc(NCc3ccccc3)n2)cc1`: the growth was 38.5% (inactive).
Same read-out and setting: the same measure for `O=C(Nc1ccc(N2CCNCC2)cn1)c1[nH]ncc1Nc1ncnc2sc3c(c12)CCC3`: 76.2% (inactive).
The same measure, in the same setting: the same measure for `COc1c(B(O)O)cccc1-c1nc2ccc3[nH]ncc3c2c2c1C1CCC2C1` (stereo not drawn): 65.7% (inactive).
On to `COC(=O)c1cc2c(n1Cc1ccccc1)-c1oncc1CCC2`, for which the growth is 72.9% (inactive).
The same measure, in the same setting: the value for `O=C(Nc1ccc(N2CCNCC2)cc1)c1[nH]ncc1Nc1cc(C2CC2)ncn1` was 66.4% (inactive); that for `CC(C)CCNCC(O)Cn1c2ccccc2c2ccccc21` (stereo not drawn) was 18.1% (inactive); that for `COc1cc(/C=C2\CN(C)C/C(=C\c3cc(CN4CCOCC4)c(O)c(OC)c3)C2=O)cc(CN2CCOCC2)c1O` was 68.9% (inactive).
